Among all 48,000 compounds or so, about 13,000 (27%) showed an effect of 50% or more. Some of the results follow.

This test deals with Wolbachia pipientis. Briefly: Anti-Wolbachia Cell-Based Screen. On the set-up: scale not given: in the data most compounds retested in dose-response had high values. The conditions noted are these: 5 µM. It counts as functional.
On to `CC(C)CN1CCC2(CC(C(=O)NCc3cccnc3)=NO2)C1` (stereo unspecified), for which the “Percent Effect” value is -7.517%.
Under `Cn1cc(N2C[C@@H]3CN(Cc4ccccn4)C[C@@H]3C2=O)cn1.O=C(O)C(F)(F)F.O=C(O)C(F)(F)F` stands -17.49%.
Regarding `Cc1cc(CN2C[C@H]3CCC[C@@]3(COCC3CCOCC3)C2)no1.O=C(O)C(F)(F)F`, the “Percent Effect” value is 1.109%.
Under `O=C(O)C(F)(F)F.O=C(O)C(F)(F)F.O=C(O)C(F)(F)F.c1ccc(CN2CCO[C@H]3[C@H](OCCN4CCCC4)CC[C@@H]32)nc1` stands -22.42%.
Consider `CN(C)Cc1cncc2c1CCN(Cc1ccoc1)C2.Cl.Cl.Cl`, for which the “Percent Effect” value came to 105%.
`Cn1nc(-c2cccs2)cc1[C@H]1CN2CC[C@H]1C[C@@H]2CN`: the “Percent Effect” value is -6.528%.
Take `O=C(N[C@H]1CN2CCC1CC2)c1cc(Cn2cnc3ccccc32)[nH]n1`: the “Percent Effect” value is -21.06%.
Take `C[C@@H]1CN(C2CCOCC2)C[C@]12CCN(c1cccnc1)C2=O.O=C(O)C(F)(F)F.O=C(O)C(F)(F)F`: the “Percent Effect” value is 17.85%.
On to `Cc1ccc(N2C[C@@H]3OCCN(CC4CC4)[C@@H]3C2)nn1.O=C(O)C(F)(F)F`, for which the “Percent Effect” value was determined as 101.4%.
`O=C(C[C@H]1[C@H]2CN(Cc3ccncc3)C[C@@H]12)N1CCCC1.O=C(O)C(F)(F)F.O=C(O)C(F)(F)F`: the “Percent Effect” value was 16.46%.
Under `COCCN1CCN(Cc2cccnc2)[C@H]2CS(=O)(=O)C[C@H]21` stands 6.429%; under `O=C(C1CC1)N1CCC2(CC1)CNCCO2`, 0.5147%; under `O=C(O)C(F)(F)F.O=C(O)C(F)(F)F.c1ccc(OC[C@]23COC[C@H]2CN(Cc2ccoc2)C3)nc1`, -16.38%.
Take `Cc1ccc(N2C[C@@H]3CN(Cc4csc(C)n4)CCO[C@@H]3C2)nn1.O=C(O)C(F)(F)F.O=C(O)C(F)(F)F`: the “Percent Effect” value was 2.819%.
Under `CC(C)CN1CCC2(CC1)C(=O)Nc1ccc(C(=O)NC(C)C)cc12.O=C(O)C(F)(F)F` stands 99.87%.
For the compound `CC(C)N(C)Cc1cncc2c1CCN(Cc1ccoc1)C2.Cl.Cl.Cl`, the “Percent Effect” value turned out to be 91.96%.
For `Nc1cnc(-c2cccc3c2CCNC3)cn1`, the “Percent Effect” value is listed as 7.253%.
Under `CCN1CCc2[nH]cnc2C12CCN(c1ccc(Cl)cn1)CC2` stands 20.82%.
Consider `CC(C)N(C)Cc1cncc2c1CCN(Cc1cccs1)C2.Cl.Cl.Cl`, for which the “Percent Effect” value turned out to be 94.28%.
Under `c1ccc(C(Cn2cnnc2)N2CCOCC2)nc1` (stereo unspecified) stands 9.343%; under `CC(C)CN1C(=O)C2(CCCC2)NC1c1cccnc1` (stereo unspecified), -3.888%.

(Values after ChEMBL document CHEMBL3988442, “University of Dundee, Small-Polar-MMV Screening Library” (2021).)
